Data on 40 compounds can be found in PubChem BioAssay (NCI).

The panel holds about 83,000 compounds, 20% with a hit somewhere; the sample as a whole holds those more often.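 For each line, cells grew in 96-well plates with the test compound present at a single concentration for 48 hours.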 A number with no mark means an inactive call. The source made the active and inactive calls. The calls were made as follows: active = growth percent below 10; inactive = the rest.

The subject of the experiment is HL-60(TB) leukemia. Briefly: NCI-60 one-dose screen, 48 h (100 = growth as untreated, 0 = no growth, -100 = all killed). The settings on record: 10 µM unless noted.
For `CC(=O)Nc1ccc(/C=N/N2CCCCCC2)cc1`, the growth is 95.1%.

Regarding `Cl.[Pt].[c-]1ccccc1-c1ccccn1.c1ccc(P(c2ccccc2)C([PH+](c2ccccc2)c2ccccc2)[PH+](c2ccccc2)c2ccccc2)cc1`, the growth is 7.19% (active).

With `CC/C=C\C/C=C\C[C@H]1C/C=C2/C(=O)C=C[C@@H]2C/C=C\CCC(=O)O1`, the growth was 1.1% (active).

Regarding `COc1ccccc1N1CCN(C(=O)c2ccc3nc(NC(=O)c4ccc(NCCc5ccccc5)c([N+](=O)[O-])c4)sc3c2)CC1`, the growth was 94.3%.

For `COc1ccc(C#Cc2ccc(=O)oc2-c2cc(OC)c(OC)c(OC)c2)cc1O`, the growth is 23.5%.

As for `O=c1[nH]c2ccccc2cc1-c1nnc(Cc2ccccc2)o1`, the growth was 27.1%.

Turning to `Cc1ccc(C)c2c1sc1nc(N3CCOCC3)c(C#N)c(=O)n12`, the growth was 93.4%.

On to `COc1cc2c(O)n(CCCN3CCOCC3)c3c4cnc5cccc(c(=O)c3c2cc1OC)c54`, for which the growth was 42.8%.

On to `CC(=O)n1cc([C@H]2CC[C@H](c3cn(C(C)=O)c4ccccc34)c3c2[nH]c2ccccc32)c2ccccc21`, for which the growth was 111%.

Consider `CCN(CC)CCCC(C)Nc1c2ccc(Cl)cc2nc2ccc(OC)cc12` (stereo not given), for which the growth is 55.3%.

In the case of `O=C(O)c1cn(C2CC2)c2cc(N3CCN(C(=O)N/N=C/c4cccc5ccccc45)CC3)c(F)cc2c1=O`, the growth is 97.8%.

Take `COc1cc(-c2nn(-c3ccc(NC(=O)Nc4ccc(Cl)c(Cl)c4)cc3)cc2-c2ccncc2)ccc1Cl`: the growth is 4.29% (active).

Regarding `CC1(C)N=C(N)N=C(N)N1c1ccc(CCc2ccccc2)c(Cl)c1`, the growth is 2.09% (active).

For `COc1cc(C(=O)n2nc(N)c3c(C)cc(C)nc32)cc(OC)c1OC`, the growth was 21.6%.

Consider `O=C1/C(=C/c2cccc([N+](=O)[O-])c2)COc2ccc(O)c(O)c21`, for which the growth is -19.5% (active).

Take `CCCCNC(=O)Oc1ccc(/C(=C(/C)Cc2ccc(OC)cc2)c2ccc(OCCN3CCCC3)cc2)cc1`: the growth is 43.9%.

Take `COc1ccc(OCC(=O)OC(C)C)cc1`: the growth is 90%.

As to `Cc1c(Cn2cc(COc3ccc(Br)cc3)nn2)c(C)c(Cn2cc(COc3ccc(Br)cc3)nn2)c(C)c1Cn1cc(COc2ccc(Br)cc2)nn1`, the growth is 89.8%.

In the case of `COc1ccc(S(=O)(=O)N(C)c2oc(-c3ccc(Cl)cc3)nc2C#N)cc1`, the growth is 63.9%.

For `O=C(Nc1cccc2[nH]c(C(F)(F)F)nc12)c1ccc(Br)cc1F`, the growth was 22.4%.

As to `CCC(C)(C)c1ccc(OCCCCCCN2CCNCC2)cc1`, the growth is -17.4% (active).

Regarding `CN(C)CCCOc1ccc(NC2=C(Cl)C(=O)C(Nc3ccc(OCCCN(C)C)cc3)=C(Cl)C2=O)cc1`, the growth was -39.9% (active).

With `Oc1ccc(-c2nc(-c3ccc4oc5ccc(-c6[nH]c(-c7ccc(O)cc7)nc6-c6ccccc6)cc5c4c3)c(-c3ccccc3)[nH]2)cc1`, the growth was 39.9%.

With `COc1ccccc1-c1nc2ccc3[nH]ncc3c2c2c1CCCC2`, the growth was 89.6%.

For the compound `COc1cccc(OC)c1OC(=O)c1ccccc1`, the growth is 110%.

As for `CC(C)[C@@]12C[C@@H](OC(=O)[C@H]3CO3)[C@@](C)(O1)[C@@H]1CC[C@@H](C)[C@H]1[C@@H]2OC(=O)/C=C/c1ccccc1`, the growth was 67%.

Turning to `CC(C)OC(=O)Nc1cc(F)ccc1F`, the growth is 94.7%.

In the case of `Cc1cc2oc(/C=C/c3ccccc3)cc(=O)c2c(C)c1Cl`, the growth is 80.8%.

For the compound `Cc1ccc2nc(/C=C/c3ccc(N(C)C)cc3)cc(C)c2c1`, the growth is 15.2%.

Consider `CC1(C)CC[C@]2(C(=O)N3CCOCC3)CC[C@]3(C)C(=CC[C@@H]4[C@@]5(C)CC[C@H](OC(=O)c6cccnc6)C(C)(C)[C@@H]5CC[C@]43C)[C@@H]2C1`, for which the growth is 45.4%.

Consider `COc1cc(OC)cc(C2C(C#N)=C(N)Oc3c2ccc2ccc(O)cc32)c1` (stereo not given), for which the growth was -23.8% (active).

For `C#CC[C@H](N)C(=O)O`, the growth is 99.9% [20 µM].

On to `CC(=O)OCC1=CC2OC(=O)C3=COC(OC4OC(CO)C(O)C(O)C4O)C1C32` (stereo not given), for which the growth is 120%.

Consider `NC(=O)NNC(=O)c1ccccc1`, for which the growth is 103%.

With `COc1cc(C(N)=O)cc(OC)c1OC`, the growth was 96.6%.

For the compound `CCCCCCCCCCCC[n+]1ccccc1` (tested in a mixture with another compound), the growth is -77.6% (active).

For `C/C=C(\C)C(=O)NC1=CC[C@@]2(C)C(=CCC3C2CC[C@@]2(C)C3CC[C@@H]2C(C)N(C)C)C1=O` (stereo not given in full), the growth is 8.53% (active).

For `COc1ccc(/C(=C\c2cc(OC)c(OC)c(OC)c2)C(=O)Nc2nc3ccc(Cl)cc3s2)cc1`, the growth was 81.4%.

As to `Fc1cnccc1-c1nc2ccc3[nH]ncc3c2c2c1CCCC2`, the growth is 16.9%.

With `CCN1C(=O)N(CC)C2C1NN=c1s/c(=C3\C(=O)N(CCc4ccccc4)c4ccccc43)c(=O)n12` (stereo not given), the growth was -46.1% (active).
